Laboratory results: PubChem BioAssay
Several values for one entry are separate records, joined by “and”; a condition that tells them apart may be missing. Equal values may be shown once. Activity calls are given as the source filed them. Unless noted, how the calls were made is not given here.

Key:
[1] = tested on: XIP peptide (Xip251-270) binding; experiment: XIP fragment 251-270 binding compounds – biochemical, small-molecule microarray, fluorescence 635/667 nm, 0.1 µg/mL protein, primary screen (AID 1182); settings: fluorescent protein binding, 635 nm, higher = more signal, called active from +8 up or from −8 down
XIP peptide (Xip251-270) = experiment: compounds binding XIP fragment 251-270 – biochemical, small-molecule microarray, fluorescence 635/667 nm, 0.5 µg/mL protein, primary screen (AID 1183); settings: fluorescence 635 nm, higher = more signal
[2] = blood-stage malaria parasite viability loss – strain 3D7, DAPI fluorescence, 100 nL, primary screen (AID 1184);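 further: parasites grown inside human red blood cells in medium with human serum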; settings: P. falciparum 3D7 growth, 3 d, higher = more signal
[3] = biological target: Homeobox protein Hox-A13 (Mus musculus) (UniProt Q62424); experiment: disruptors of Hoxa13 oligonucleotide interaction – biochemical, fluorescence polarization, labeled oligonucleotide, primary screen (AID 1185); settings: Hoxa13:DNA binding, 15 min, higher = more signal, called active from +8 up or from −8 down
[4] = blockers of DNA damage checkpoint Chk1 activation – imaging, HeLa, hydroxyurea, phospho-Chk1 antibody, percent positive cells, primary screen (AID 1186); settings: hydroxyurea-induced phospho-Chk1 immunofluorescence imaging, higher = more signal
[5] = blockers of DNA damage checkpoint Chk1 activation – imaging, HeLa, hydroxyurea, phospho-Chk1 nuclear intensity, primary screen (AID 1187); settings: hydroxyurea-induced phospho-Chk1 immunofluorescence imaging, higher = more signal

Homeobox protein Hox-A13 (Mus musculus), sequence (Q62424 whole entry, looked up): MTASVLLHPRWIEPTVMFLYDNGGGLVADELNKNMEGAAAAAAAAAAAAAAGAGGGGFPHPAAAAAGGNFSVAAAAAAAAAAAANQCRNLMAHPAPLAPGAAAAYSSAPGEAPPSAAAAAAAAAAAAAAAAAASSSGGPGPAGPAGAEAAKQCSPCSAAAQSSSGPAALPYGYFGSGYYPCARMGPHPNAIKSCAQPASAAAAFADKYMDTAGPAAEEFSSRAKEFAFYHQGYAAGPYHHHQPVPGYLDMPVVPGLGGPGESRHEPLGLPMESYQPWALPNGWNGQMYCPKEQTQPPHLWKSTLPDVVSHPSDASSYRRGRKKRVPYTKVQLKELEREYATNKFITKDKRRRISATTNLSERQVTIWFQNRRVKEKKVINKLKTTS

SMILES	composite z-score [1]	composite z-score (XIP peptide (Xip251-270))	z-score [2]	z-score [3]	z-score [4]	z-score [5]
C=C(C)C(=O)OC[C@@H]1CN2[C@@H](CC[C@@H](C)[C@@H]2c2ccc(Br)cc2)C(=O)O1	0.0138 (inactive)	0.175	0.693	-3.29 (inactive)	–	–
CCOC(=O)[C@H](CC(C)C)NC(=O)CCC1CC(OC(=O)NCc2cccc3ccccc23)CC2(CCCC(COC(=O)NCc3ccccc3)O2)O1 (stereo partly specified)	-0.17 (inactive)	0.374	-1.8	-2.88 (inactive)	–	–
CCN1C(=O)[C@H]2[C@H]3[C@H](O)[C@H](O)CC(=NOC[C@@H](O)COCc4ccco4)[C@@H]3CC[C@H]2C1=O	-0.24 (inactive) and 1.01 (inactive)	0.232 and 0.595	0.0479 and -0.919	-0.849 (inactive) and -2.85 (inactive)	–	–
C[C@@H]1CC[C@H]2C(=O)O[C@H](CN=[N+]=[N-])CN2[C@H]1c1ccc(Br)cc1	-0.036 (inactive) and -0.0365 (inactive)	0.183 and 0.186	-2.02 and -0.068	-1.98 (inactive) and -3.31 (inactive)	–	–
C=CCN(C(=O)C1N(C(C)(C)CO)C(=O)C2C(C(=O)O)C3C=CC21O3)C(C)(C)C (stereo unspecified)	-0.651 (inactive) and 0.11 (inactive)	-0.901 and -0.924	0.214 and -0.208	-1.11 (inactive) and 0.241 (inactive)	-0.518 (inactive) and 1.17 (inactive)	-0.112 (inactive) and 0.674 (inactive)
CCCC[C@@H]1CN2[C@H](c3ccc(Br)cc3)[C@@H](C)CC[C@H]2C(=O)O1	0.744 (inactive) and -0.433 (inactive)	-0.322 and -0.118	-0.0735 and 0.113	-1.48 (inactive) and -3.43 (inactive)	–	–
CCN1C(=O)[C@H]2[C@H]3[C@H](O)[C@H](O)CC(=NNC(=O)OCc4ccc(OC)cc4)[C@H]3CC[C@H]2C1=O	0.0568 (inactive)	0.267	0.38	0.429 (inactive)	–	–
C=CCN(C(=O)C1N(c2c(Cl)cccc2CO)C(=O)C2C(C(=O)O)C3C=CC21O3)C(C)(C)C (stereo unspecified)	0.13 (inactive) and -0.96 (inactive)	0.106 and -0.591	-1.76 and 0.0813	-1.56 (inactive) and 0.87 (inactive)	-0.198 (inactive) and -0.391 (inactive)	0.0398 (inactive) and 1.14 (inactive)
CO[C@@H]1C=CCC(=O)N2CCC[C@H]2C(=O)OC[C@H](C)C(=O)OC[C@H]1C	0.28 (inactive)	0.612	0.471	-0.499 (inactive)	–	–
C=CCN(C(=O)C1N(c2c(Cl)cccc2CO)C(=O)C2C(C(=O)O)C3C=CC21O3)c1ccc(OC)cc1 (stereo unspecified)	-0.241 (inactive) and -0.23 (inactive)	0.74 and 0.312	-0.927 and 0.408	-1.96 (inactive) and 0.908 (inactive)	-0.6 (inactive) and -1.27 (inactive)	0.0631 (inactive) and -0.682 (inactive)
C=CCN(C(=O)C(c1cccs1)N(C(=O)/C=C\C(=O)O)c1c(Cl)cccc1CO)c1ccc(OC)cc1 (stereo unspecified)	0.861 (inactive) and 0.113 (inactive)	-0.457 and -1.04	0.734 and 1.62	0.171 (inactive) and -1.67 (inactive)	-0.0464 (inactive) and 0.245 (inactive)	0.0355 (inactive) and 0.636 (inactive)
C=CCN(C(=O)C(c1cccs1)N(C(=O)/C=C\C(=O)O)c1ccc(CCO)cc1)c1ccc(OC)cc1 (stereo unspecified)	-0.104 (inactive) and -0.169 (inactive)	-0.0376 and -1.95	-0.142 and -0.395	-0.698 (inactive) and -0.535 (inactive)	-0.157 (inactive) and 0.581 (inactive)	0.686 (inactive) and 0.548 (inactive)
C=C[C@@H](OC)[C@H](O)c1ccc(OC)c(O)c1	0.263 (inactive) and -0.18 (inactive)	-0.531 and -1.37	-0.151 and -0.337	-0.828 (inactive) and 0.853 (inactive)	0.719 (inactive) and -0.433 (inactive)	-0.0654 (inactive) and 0.0937 (inactive)
C=C[C@@H](OC)[C@H](O)c1ccc(OCCO)cc1	0.602 (inactive) and -0.746 (inactive)	0.524 and 0.496	-0.748 and 0.0067	-0.717 (inactive) and -0.113 (inactive)	-0.949 (inactive) and -0.429 (inactive)	0.0246 (inactive) and 0.283 (inactive)
C=CC[C@H](O)c1ccc(OCCO)cc1	0.179 (inactive) and 0.125 (inactive)	-1.28 and -0.655	-0.597 and 1.72	-0.488 (inactive) and -0.803 (inactive)	-0.23 (inactive) and 0.182 (inactive)	0.313 (inactive) and 0.469 (inactive)
